# Results as given in PubChem BioAssay AID602325 (NMMLSC, 2012).
# The list shows a part of the results. The source made the active and inactive calls. No stated cut-off is given here; in the data, active means inhibition above about 24%; inactive means the rest.
# Tested on: Botulinum neurotoxin type A light chain protease [Clostridium botulinum A str. ATCC 3502]
# Assay: BoNT/A light chain protease inhibitors, confirmation, biochemical, flow cytometry, cherry pick 2 (AID 602325)
# Settings: multiplex microsphere protease cleavage assay, at 10 µM, active compounds read high
row,SMILES,inhibition
1,O=C(CN1CCN(c2ccccc2O)CC1)NC(=O)NCc1ccccc1,1.6% (inactive)
2,Cc1cc2ccccc2n1CCNC(=O)COc1ccc2ccccc2c1,5.2% (inactive)
3,Cc1ccc(CNC(=O)c2cccc3c2C(=O)c2ccc(N4CCC(C)CC4)cc2S3(=O)=O)cc1,8.9% (inactive)
4,O=C(OCC(=O)c1c[nH]c2ccccc12)c1cccc(O)c1,1.5% (inactive)
5,Cc1cc2cc(CNC(=O)c3ccc(S(=O)(=O)N4CCOCC4)cc3)ccc2[nH]1,3.8% (inactive)
6,COc1ccc(-c2cc3c(c4c2ccn4C)C2CCC3C2)cn1 (stereo not drawn),25.2% (active)
7,CCOc1ncccc1C(=O)OCC(=O)c1c[nH]c2ccccc12,9.5% (inactive)
8,CC(=O)OCCN(CCCn1c(-c2ccncc2)nc2ccccc21)c1nc(-c2ccc(C)cc2)cs1,1.8% (inactive)
